The target in this assay is Potassium voltage-gated channel subfamily KQT member 2 (Rattus norvegicus) (UniProt O88943). Briefly: blockade of KCNQ2 thallium flux – cell-based, FluxOR thallium flux, CRC set 2, selectivity assay for KCNK9 inhibitor project, SAR follow-up (AID 588800).

Molecules are shown by their SMILES. Activity calls are given as the source filed them.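 How the source made its calls: active means peak inhibition of the KCNQ2 potassium channel above 30% at some tested dose, plus a fitted dose response curve; inactive means no inhibition at any dose, or no curve.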

Chain of Potassium voltage-gated channel subfamily KQT member 2 (Rattus norvegicus) (O88943 whole entry, looked up): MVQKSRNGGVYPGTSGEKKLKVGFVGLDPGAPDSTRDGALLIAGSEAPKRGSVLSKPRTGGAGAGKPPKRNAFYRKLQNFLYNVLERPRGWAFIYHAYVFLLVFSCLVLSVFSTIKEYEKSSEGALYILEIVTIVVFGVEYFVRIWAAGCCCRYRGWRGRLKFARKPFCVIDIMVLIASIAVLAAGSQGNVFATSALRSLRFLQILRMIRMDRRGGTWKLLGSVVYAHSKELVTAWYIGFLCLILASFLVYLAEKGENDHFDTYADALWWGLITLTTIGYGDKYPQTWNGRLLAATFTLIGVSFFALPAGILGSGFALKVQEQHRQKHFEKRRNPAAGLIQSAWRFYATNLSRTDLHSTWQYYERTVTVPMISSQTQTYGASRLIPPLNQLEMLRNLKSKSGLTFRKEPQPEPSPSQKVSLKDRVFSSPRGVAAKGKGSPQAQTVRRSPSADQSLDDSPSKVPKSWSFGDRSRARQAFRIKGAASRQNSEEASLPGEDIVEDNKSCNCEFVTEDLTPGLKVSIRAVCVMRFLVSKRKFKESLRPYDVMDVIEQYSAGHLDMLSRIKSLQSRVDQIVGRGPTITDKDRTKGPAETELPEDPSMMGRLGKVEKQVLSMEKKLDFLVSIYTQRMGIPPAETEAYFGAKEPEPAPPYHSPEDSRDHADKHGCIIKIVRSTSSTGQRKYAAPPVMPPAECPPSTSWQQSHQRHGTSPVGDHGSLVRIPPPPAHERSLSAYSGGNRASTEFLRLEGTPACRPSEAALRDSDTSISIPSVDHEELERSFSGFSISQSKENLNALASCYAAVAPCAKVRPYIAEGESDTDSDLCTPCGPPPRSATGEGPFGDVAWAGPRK

`CCOc1ccccc1NC(=O)c1cccc(NC(=O)C2CC2)c1`: the compound was classed as inactive. The value for `CC(C1CC2CCC1C2)n1c(-c2ccc(Cl)cc2)n[nH]c1=S` (stereo not given) was “inactive”.

Regarding `CN(C)c1ccc(C(=O)Nc2cccc(NC(=O)c3ccccc3)c2)cc1`, the compound was called inactive. Turning to `O=C(Nc1cccc(NC(=O)c2cccc(Cl)c2)c1)c1ccccc1`, the compound was classed as inactive. As for `CCOc1ccccc1NC(=O)c1cccc(NC(=O)CC2CCCC2)c1`, the compound was called inactive. For `CCOc1ccccc1C(=O)Nc1cccc(NC(=O)c2ccccc2OC)c1`, the compound was called inactive. The value for `COc1cccc(C(=O)Nc2cccc(NC(=O)c3cccc(C)c3)c2)c1` was “inactive”; that for `CC(C1CC2CCC1C2)n1c(C2CCOC2)n[nH]c1=S` (stereo not given) was “inactive”. The value for `Cc1cccc(C(=O)Nc2cccc(NC(=O)c3cccc(C(F)(F)F)c3)c2)c1` was “inactive”. The value for `O=C(Nc1cccc(NC(=O)c2cccs2)c1)c1ccccc1` was “inactive”; that for `O=C(Nc1cccc(NC(=O)c2ccccc2)c1)c1ccccc1` was “inactive”. Regarding `O=C(Nc1cccc(NC(=O)c2ccsc2)c1)c1ccccc1`, the compound was called inactive. With `COc1ccccc1NC(=O)c1cccc(NC(=O)c2ccccc2)c1`, the call was inactive. Next, `COc1ccccc1NC(=O)c1cccc(NC(=O)CC2CCCC2)c1`: “inactive”; `O=C(Nc1cccc(NC(=O)c2ccccn2)c1)c1ccccc1`: “inactive”. Turning to `CC(c1ccco1)n1c(-c2ccoc2)n[nH]c1=S` (stereo not given), the result was inactive.

On to `Cc1cccc(C(=O)Nc2cccc(NC(=O)c3ccccc3C(F)(F)F)c2)c1`, for which the compound was called inactive. The value for `Cc1cccc(C(=O)Nc2cccc(NC(=O)c3ccccc3)c2)c1` was “inactive”; that for `CC(C1CC2CCC1C2)n1c(-c2ccoc2)n[nH]c1=S` (stereo not given) was “inactive”; that for `CCOc1ccccc1NC(=O)c1cccc(NC(=O)C2CCCC2)c1` was “inactive”. The value for `COc1ccccc1C(=O)Nc1cccc(NC(=O)c2ccccc2OC)c1` was “inactive”; that for `Cc1cccc(-c2n[nH]c(=S)n2C(C)C2CC3CCC2C3)c1` (stereo not given) was “inactive”. Next, `COc1ccc(C(=O)Nc2cccc(NC(=O)c3ccccc3)c2)cc1`: “inactive”; `S=c1[nH]nc(-c2ccco2)n1CC1CCCCC1`: “inactive”. Take `CCOc1ccccc1NC(=O)c1cccc(NC(=O)c2ccccc2C(F)(F)F)c1`: the outcome was inactive. Next, `Cc1cccc(C(=O)Nc2cccc(NC(=O)C3CCCCC3)c2)c1`: “inactive”; `O=C(Nc1cccc(NC(=O)C2CCCCC2)c1)c1ccccc1`: “inactive”; `CCOc1cccc(NC(=O)c2cccc(NC(=O)C3CCCC3)c2)c1`: “inactive”. Next, `O=C(Nc1cccc(NC(=O)c2ccc(F)cc2)c1)c1ccccc1`: “inactive”; `Cc1cccc(C(=O)Nc2cccc(NC(=O)c3ccccc3C(C)C)c2)c1`: “inactive”. For `CCOc1ccccc1NC(=O)c1cccc(NC(=O)c2ccccc2)c1`, the compound was called inactive. Next, `CCOc1ccccc1NC(=O)c1cccc(NC(=O)c2ccccc2OC(F)(F)F)c1`: “inactive”. Next, `CCOc1ccccc1NC(=O)c1cccc(NC(=O)c2ccccc2Cl)c1`: “inactive”; `Cc1cccc(C(=O)Nc2ccccc2NC(=O)c2ccccc2)c1`: “inactive”; `CC(C)n1c(-c2ccco2)n[nH]c1=S`: “inactive”.

The record behind these values is PubChem BioAssay AID588800 (Johns Hopkins Ion Channel Center, 2011).
